Measured values published in PubChem BioAssay AID488893 (Broad Institute, 2010).
Entries with a potency or affinity are not part of this list. Activity calls are given as the source filed them.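 How the source made its calls: active means falling signal whose fitted half-maximal dose is at most ten times the top valid tested dose; inconclusive means flat curve with 30 to 70% inhibition, or poor fit; inactive means the rest, including changes in the wrong direction.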

Test: single-agent antifungal toxicity in C. albicans – CaCi-2 strain, Alamar Blue, dry powder, set 2, counter-screen for antifungal drug resistance project, dose response (AID 488893)
Settings: C. albicans CaCi-2 (fluconazole-resistant clinical isolate) growth, Alamar Blue fluorescence, 48 h; series mostly up to 26 µM; activity change, negative = inhibition: at the top concentration

Which “activity change, negative = inhibition” value does the source give for `O=C(c1ccc(Cl)nc1)N1CCN(c2ccnc3cc(Cl)ccc23)CC1` here?
Its value is -11.7% (inactive).

For `COc1ccc2c(N3CCN(C(=O)c4ccc(Cl)cc4)CC3)ccnc2c1`, which “activity change, negative = inhibition” value is on record?
Its value is -0.767% (inactive).

Which “activity change, negative = inhibition” value does the source give for `O=C(c1ccccc1Cl)N1CCN(c2ccnc3cc(Cl)ccc23)CC1` here?
Its value is 12.5% (inactive).

For `O=C(c1ccc(Cl)cc1)N1CCN(c2ccnc3ccc(Cl)cc23)CC1`, which “activity change, negative = inhibition” value is on record?
The value was -11.8% (inactive).

For `O=C(c1ccc(Cl)cc1)N1CCN(c2ccnc3cc(Cl)ccc23)CC1`, which “activity change, negative = inhibition” value is on record?
The value was -17.5% (inactive).

For `N#Cc1ccc(N2CCN(C(=O)c3ccc(Cl)cc3)CC2)nc1`, which “activity change, negative = inhibition” value is on record?
The value was 16.7% (inactive).

With `O=C(c1ccc(Cl)cc1)N1CCN(c2ncnc3ccccc23)CC1` as the compound, how does the “activity change, negative = inhibition” value read?
Its value is 19.6% (inactive).

Which “activity change, negative = inhibition” value does the source give for `COc1cccc2c(N3CCN(C(=O)c4ccc(Cl)cc4)CC3)cc(C)nc12` here?
The value was 5.94% (inactive).

For `COc1ccnc(N2CCN(C(=O)c3ccc(Cl)cc3)CC2)c1`, which “activity change, negative = inhibition” value is on record?
The value was -5.09% (inactive).

For `Cc1cc(N2CCN(C(=O)c3ccc(Cl)cc3)CC2)c2ccccc2n1`, which “activity change, negative = inhibition” value is on record?
Its value is 0.168% (inactive).

For `O=C(c1ccc(Cl)cc1)N1CCN(c2ccnc3ccccc23)CC1`, which “activity change, negative = inhibition” value is on record?
Its value is -9.45% (inactive).
